Nrf2 ARE act: activators of Nrf2 (ARE) signaling; AREc32 ARE-luciferase reporter (MCF7-derived line), luminescence, 24 h; Potency, µM (highest dose often 46.1 µM), actives largely listed as activators; hit rate 0.31% among 410,000; note: nearly all actives have a fitted effect of over 65% in size
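AREc32 cells carrying an ARE-driven firefly luciferase, 1000 cells/well in OPTI-MEM with 5% FBS, dosed after overnight attachment and incubated 24 hr at 37 deg C. Steady-Glo luminescence read after 30 min at RT.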
A549 viability: counter-screen for Nrf2 inhibitors: cytotoxicity in A549 cells. AID 504648. Potency, µM (titrated, usually from 46 µM), hits mostly inhibitors. hit rate 0.16% among 390,000. A549 ARE-Fluc cells, CellTiter-Fluor viability, 18-24 h
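A549 ARE-Fluc cells in 5% FBS OPTI-MEM, 5000 cells/well, rested 2 h then exposed to compounds in concentration-response for 18-24 h at 37 °C. Viability by CellTiter-Fluor fluorescence (Ex 405/Em 525) after 30 min; luciferase luminescence (BugLite, 15 min, RT) read afterwards.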
PINK1 modulator: modulators of PINK1 expression; hit rate 0.2% among 410,000; PINK1 immunofluorescence, high-content cytometry, 24 h; Potency, µM (highest dose often 76.6 µM), actives largely listed as activators; AID 624263; active = well fitted activation curve with a large enough effect; inconclusive = small, poorly fitted or top-dose-only effect; cell line not stated here; note: nearly all actives have a fitted effect of over 65% in size
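PINK1 protein level read as immunofluorescence by microplate cytometer in a fixed, stained stable cell line after 24 h exposure to five compound concentrations, with CCCP as control.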
Epigenetic reg: regulators of epigenetic silencing causing reporter derepression in mouse cells; murine LDR cells, GFP reporter derepression, 30 h; Potency, µM (top dose mostly 53.9 µM), usual class: activators; hit rate 0.2% among 280,000; note: nearly all actives have a fitted effect of over 60% in size
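In this reporter-derepression format, murine cells bearing a silenced integrated CMV-GFP locus incubate with test compound (30 h, 37 C), then are washed and imaged; fluorescent objects of 20–120 um count as induced cells.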
Nrf2 inh: Nrf2 pathway inhibition | Potency, µM (titrated, usually from 46 µM), most hits filed as inhibitors | A549 ARE-Fluc reporter, luciferase luminescence, 18-24 h | hit rate 2.1% among 360,000 | AID 504444; note: nearly all actives have a fitted effect of over 60% in size
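A549 ARE_Fluc cells (5000/well, 5% FBS OPTI-MEM) pre-incubated 2 h, then treated with compounds 18-24 h at 37C/5% CO2 in concentration-response. CellTiter-Fluor viability read first; BugLite luciferase luminescence after 15 min at room temperature gives Nrf2 activity.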
A number is an active result; . = inactive; ? = inconclusive; / = no result given; [ ] = dose if it differs, or a comment. Sampled rows, rich in hits. Any-hit rate of the full collection: about 2.4%. Unless noted, calls come from the whole dose curve; as a rule, active = well fitted curve in the direction sought with a large enough effect; inconclusive = small, poorly fitted or top-dose-only effect, or another doubt; inactive = no such curve, though single readings can be large; an effect the other way counts as inactive or inconclusive.

SMILES | Nrf2 ARE act | A549 viability | PINK1 modulator | Epigenetic reg | Nrf2 inh
COc1ccc(CCNc2ncnc3sc(C)cc23)cc1OC | . | . | . | / | 23.1µM
Cc1cccn2c(=O)c(/C=C(\C#N)c3nc4ccccc4s3)c(Oc3ccc(Br)cc3)nc12 | . | . | . | . | .
Cn1c(=O)c2c(ncn2CC(=O)Nc2ccccc2)n(C)c1=O | . | . | . | . | .
CCCCOc1ccc(CSc2nc(C)[nH]c2[N+](=O)[O-])cc1[N+](=O)[O-] | . | ? | ? | . | 15µM
CSc1ccccc1OCc1cc(C(=O)N2CCc3c(Cl)cccc3C2)no1 | . | . | . | / | 9.2µM
Cc1ccc(-c2csc3ncnc(Sc4nnnn4C)c23)cc1 | / | . | / | / | .
CCNC(=S)N1CCN(c2cccc(C(F)(F)F)c2)CC1 | . | . | . | . | .
CN(CC(=O)Nc1ccccc1Cl)C(=O)c1cccc(S(=O)(=O)N2CCN(c3ccccc3)CC2)c1 | . | . | . | / | 21µM
O=C(NCCc1nnc2n1CCN(Cc1ccc(F)c(F)c1)CC2)c1ccoc1 | / | / | . | / | /
COc1ccc(N2CCN(C(c3ccc(F)cc3)c3sc4nc(-c5ccco5)nn4c3O)CC2)cc1 (stereo unspecified) | . | . | . | . | /
CCOc1cc(-c2nnc(SCC(=O)Nc3ccc(F)c(F)c3)nc2-c2ccc(OC)c(OCC)c2)ccc1OC | . | . | . | 16µM | /
CNCC[C@H](Oc1ccccc1OC)c1ccccc1 | / | / | / | . | /
O=C(c1ccc(N2CCC(NCCCn3ncc4ccccc43)CC2)cc1)N1CCOCC1 | / | / | . | / | /
CCC1=C(CC2NCCc3ccccc32)CC2c3cc(OC)c(OC)cc3CCN2C1 (stereo unspecified) | . | 7.3µM | . | / | 3.7µM
Cc1ccc(Cn2c(CNC(=O)Cc3cccc([N+](=O)[O-])c3)nc3cccnc32)cc1 | . | . | . | . | /
COC1=C(Nc2ccc(O)cc2)C(=O)c2ccccc2C1=O | . | ? | . | . | 23µM
COc1ccccc1N(C)S(=O)(=O)c1ccc(C(=O)NCC(C)C)cc1 | . | . | . | . | ?
Nc1c(C(=O)O)ccc2c1C(=O)c1ccccc1C2=O | . | 18.4µM | . | . | .
COc1cc2cnc(-c3ccsc3)cc2cc1OC | 4.47µM | . | . | / | .
COc1ccc(C)cc1S(=O)(=O)N1CCCC(C(=O)N2CCN(c3ccccc3)CC2)C1 (stereo unspecified) | . | . | . | / | 26µM
O=C(C[n+]1cccc(Cl)c1)c1ccc(O)c(O)c1 | / | / | . | / | /
O=S(=O)(c1ccc2ccccc2c1)N1CCN(c2ccc(O)cc2)CC1 | . | . | . | / | 10µM
COc1cccc(O)c1CN1CCC2(CC1)c1ccccc1[C@@H](NC(=O)c1ccsc1)[C@@H]2OC | / | / | . | / | /
Cn1cc([N+](=O)[O-])c(C(=O)Nc2ccc(-c3nc4ccccc4o3)cc2)n1 | 5µM | . | . | . | .
COc1ccc(-c2nc3cc(F)ccc3cc2CN(C(=O)c2ccc3c(c2)OCO3)C2CC2)cc1 | / | / | . | / | /
SMILES | Nrf2 ARE act | A549 viability | PINK1 modulator | Epigenetic reg | Nrf2 inh
COc1ccccc1N(Cc1ccccc1)S(=O)(=O)c1cccc(C(=O)Nc2ncccc2C)c1 | . | . | . | / | .
CC(C)Cn1cc(NC(=O)Nc2cccc(C(F)(F)F)c2)c2ccccc2c1=O | . | . | ? | . | 23µM
O=C1CC[C@@H](C(=O)NCC2Cc3cc(Cl)cc(-c4ccc5[nH]ccc5c4)c3O2)N1 (stereo partly specified) | / | / | . | / | /
O=C(c1cc(S(=O)(=O)N2CCN(c3ccccc3)CC2)ccc1Cl)N1CCCCCCC1 | . | . | . | / | 21µM
COc1ccccc1CNS(=O)(=O)c1ccc(-c2cc(C(F)(F)F)on2)s1 | . | . | . | . | ?
Cc1sc(NC(=O)c2ccc(F)cc2)c(CN2CCCCCC2)c1C | 13µM | . | . | . | .
Cc1cc(C)cc(N(CCC#N)C(=O)CSC2=Nc3ccccc3C3CC=NN23)c1 (stereo unspecified) | . | ? | . | . | 23µM
CNC(=O)N(O)C1N(/N=C/c2ccc(N(C)C)cc2)C(=S)SC1(C)C (stereo unspecified) | . | . | . | / | .
NC(=O)c1cc([N+](=O)[O-])ccc1NCc1ccc(N)cc1 | . | ? | . | / | 9.2µM
CC(C)c1ccc(CN2CCC(C)(Oc3ccc(Cl)cc3)C2)cc1 (stereo unspecified) | . | / | ? | / | /
COC(=O)c1sccc1NC(=O)c1csc(C)c1 | 5µM | ? | . | . | /
O=S(=O)(c1ccc2c(c1)OCCO2)N1CCC(c2nc3ccccc3[nH]2)CC1 | . | . | . | . | /
CN(C)CC(C)(O)c1ccc2c(c1)CN(Cc1cccn1-c1cccnc1)CCO2 (stereo unspecified) | / | / | . | / | /
CCOc1ccc(S(=O)(=O)NCc2cccnc2)cc1NC(=O)c1ccccc1F | . | . | . | / | .
O=C(C1CC1)N1CCC(c2nc(-c3ccc(S(=O)(=O)NCC4CCCO4)cc3)no2)CC1 (stereo unspecified) | . | . | . | . | /
CC[C@]12c3[nH]c4ccc(Cl)cc4c3CCN1C(=O)[C@@H](CC(=O)NCC13CC4CC(CC(C4)C1)C3)C[C@@H]2C(=O)N1CCN(C(=O)C2CC2)CC1 | . | . | ? | / | 23µM
Cc1nc(-c2ccc(F)cc2)c(CC(=O)Nc2ccc(C)c(S(=O)(=O)N3CCOCC3)c2)s1 | . | . | . | / | 18.4µM
CCN(CC)S(=O)(=O)c1ccc(OC)c(NC(=O)C2CC(=O)N(c3ccc4c(c3)OCCO4)C2)c1 (stereo unspecified) | . | . | . | / | ?
COc1cc(C2C(C(=O)Nc3ccccc3C)=C(C)Nc3nc(SCc4cc(C)ccc4C)nn32)ccc1O (stereo unspecified) | . | ? | . | . | 16µM
CC(C)OC(=O)c1c2c(n3ccccc13)C(=O)c1ccccc1C2=O | . | ? | . | 10µM | ?
CCc1ccc(CNC(=O)c2ccc(Cn3c(=O)c4cccn4c4cccnc43)cc2)cc1 | . | . | . | . | .
O=C(C[n+]1cccc(Br)c1)c1ccc2c(c1)CCCC2 | / | / | . | / | /
O=C(CN1C(=O)NC2(CCCCC2)C1=O)Nc1ccc(Cl)c(S(=O)(=O)N2CCOCC2)c1 | . | . | . | / | 23µM
O=C1CC(C(=O)N2CCOc3ccc(CN4CCC(Oc5cccnc5)CC4)cc3C2)c2ccccc21 (stereo unspecified) | / | / | . | / | /
COc1cc(-c2ccc3c(=O)c4ccccc4n(C)c3c2)cc(OC)c1OC | . | ? | . | / | 13µM
SMILES | Nrf2 ARE act | A549 viability | PINK1 modulator | Epigenetic reg | Nrf2 inh
COc1ccc(NC(=O)C23CC4CC(C2)CC(c2ccc(C)cc2)(C4)C3)cc1 | . | . | . | . | 16µM
CCC1CN(CC(=O)NC(C)c2cn(C)nc2C)Cc2cc(OC)ccc2O1 (stereo unspecified) | / | / | . | / | /
CC(=O)c1c(C)[nH]c(C(=O)Nc2cc(S(=O)(=O)N3CCCCC3)ccc2C)c1C | . | . | . | / | ?
CCN(c1ccccc1)S(=O)(=O)c1ccc(Cl)c(C(=O)Nc2ccncc2)c1 | . | / | . | / | /
CNC(=O)CSc1nnc(NC(=O)Nc2ccccc2)s1 | . | . | . | ? | /
Cc1cccc(OCc2ccc(-c3nc(C#N)c(NCc4cccnc4)o3)o2)c1 | . | . | . | . | ?
COCCN(C(=O)c1ccco1)c1nc(-c2ccc(OC)cc2)cs1 | . | / | . | / | /
